BAZ2B inh: blocks human BAZ2B; AlphaScreen BAZ2B-H3K14Ac peptide displacement; Q9UIF8; Potency, µM (titrated, usually from 114 µM), for the others: at the top dose activity change, negative = inhibition, usual class: inhibitors; actives 4.4% (n = 360,000); AID 504333; note: % is set by controls: 0 for no effect and ±100 for the full control effect; nearly all actives have a fitted effect of over 60% in size
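AlphaScreen displacement of biotin-H3(5-23)K14Ac peptide (50 nM final) from BAZ2B (50 nM final) in PBS pH 7.4, 0.01% Tween-20; complex preformed 30 min RT, then compounds (top 110 uM) 30 min RT, beads 20 min dark.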
L3MBTL1 inh: inhibitors of human L3MBTL1. Q9Y468. AlphaScreen L3MBTL1–H3K9me1 peptide binding. Potency, µM (series often up to 57.1 µM), inactives show at the highest dose activity, negative = inhibition, most hits filed as inhibitors. actives 0.66% (n = 230,000); note: % is set by controls: 0 for no effect and ±100 for the full control effect; nearly all actives have a fitted effect of over 60% in size
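Read-out is AlphaScreen signal from streptavidin donor and nickel chelate acceptor beads (10 ug/mL final each) bridging L3MBTL1 (50 nM) and biotinylated K9-monomethylated H3(1-15) peptide (75 nM), after 30 min compound exposure at room temperature.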
G9a inh: G9a (human) methyltransferase inhibition. G9a H3K9 monomethylation, AlphaScreen, 2 h. AID 504332. Potency, µM (top dose mostly 102 µM), without a hit: at the highest dose activity, negative = inhibition, usual class: inhibitors. actives 8.8% (n = 350,000); note: % is set by controls: 0 for no effect and ±100 for the full control effect; nearly all actives have a fitted effect of over 75% in size
Target sequence (Q96KQ7 913-1193 limits assumed): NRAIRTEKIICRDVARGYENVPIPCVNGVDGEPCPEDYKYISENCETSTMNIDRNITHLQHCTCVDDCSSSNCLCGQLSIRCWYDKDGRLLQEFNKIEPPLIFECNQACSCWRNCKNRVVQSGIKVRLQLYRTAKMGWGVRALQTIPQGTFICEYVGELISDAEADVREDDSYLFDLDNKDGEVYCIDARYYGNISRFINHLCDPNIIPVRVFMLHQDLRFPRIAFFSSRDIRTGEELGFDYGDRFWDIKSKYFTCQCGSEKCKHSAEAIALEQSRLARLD
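G9a (20 nM) was preincubated 15 min with compound, then reacted 2 h at room temperature with 500 nM biotin-H3K9 peptide and 20 µM SAM. Monomethyl-H3K9 detected by AlphaScreen using anti-H3K9me1 antibody.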
JMJD2A Tudor inh: inhibitors of human JMJD2A Tudor domain; AlphaScreen JMJD2A-Tudor / H3K4me3 peptide binding; Potency, µM (top dose mostly 114 µM), for the others: top-dose activity change, negative = inhibition, most hits filed as inhibitors; actives 4.4% (n = 390,000); note: % is set by controls: 0 for no effect and ±100 for the full control effect; nearly all actives have a fitted effect of over 50% in size
HP1b binding inh: inhibitors of HP1-beta chromodomain binding to methylated histone tails | P83916 | AlphaScreen HP1-beta / biotin-H3K9me3 peptide binding | Potency, µM (series often up to 114 µM), for inactives: top-dose activity change, negative = inhibition, actives largely listed as inhibitors | actives 0.56% (n = 390,000); note: nearly all actives have a fitted effect of over 70% in size
Target sequence (P83916 whole entry, looked up): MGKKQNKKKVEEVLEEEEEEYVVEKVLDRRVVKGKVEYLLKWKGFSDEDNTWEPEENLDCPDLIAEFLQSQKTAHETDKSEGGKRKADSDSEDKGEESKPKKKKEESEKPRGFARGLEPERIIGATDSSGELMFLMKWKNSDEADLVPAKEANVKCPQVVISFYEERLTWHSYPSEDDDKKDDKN
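Compound inhibition of the preformed complex between 50 nM HP1-beta and 50 nM biotinylated H3K9me3 peptide was read by AlphaScreen. Buffer was PBS pH 7.4 with 0.01% Tween-20. Incubations ran 30 min at room temperature, with 10 ug/mL donor/acceptor beads.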
Numbers without * were called inactive; ? = inconclusive; / = not tested or not shown; ! = not confirmed by another sample; [ ] = dose if it differs, or a comment. A selection: hits, their analogues and other compounds. The true share with any hit is near 11%. Calls come from the whole dose curve; as a rule, active = well fitted inhibition curve with a large enough effect; inconclusive = small, poorly fitted or top-dose-only effect; inactive = no such curve, though single readings can be large or run the other way. Potency is the fitted concentration of half-maximal effect.

SMILES	BAZ2B inh	L3MBTL1 inh	G9a inh	JMJD2A Tudor inh	HP1b binding inh
O=C(O)[C@H](Cc1ccccc1)N1C(=O)c2ccncc2C1=O	-4%	-9%	-7%[59 µM]	-8%	12%
C[C@H](NC(=O)OC(C)(C)C)c1nnc(SCc2ccc(Cl)cc2Cl)o1	0%	/	0%[59 µM]	19%	35%
O=[N+]([O-])c1cccc(-c2nc(-c3cccs3)c(-c3cccs3)[nH]2)c1	?	-8%	?	-24%[11.4 µM]	?
CCC(=O)N1CCc2cc(Br)c(S(=O)(=O)CCC(=O)NCCc3ccccc3)cc21	/	/	/	-5%	17%
C=CCn1c(CNC(=O)c2ccco2)nnc1SCC(=O)c1ccc(F)cc1	1%	/	?	-8%	17%
COc1ccccc1NC(=O)C1=C(C)Nc2nc(-c3ccco3)nn2C1c1ccccc1F (centres undefined)	-27%	/	6%[59 µM]	-18%	17%
CC(C)CCNc1nc(N)c([N+](=O)[O-])c(N2CCCCCC2)n1	-37%	/	-12%	-21%	1%
c1ccc(-c2ccccc2OCCOCCN2CCCCC2)cc1	-15%	-1%	?	3.2µM*	?
Cc1ccc(C)c(NC(=S)Nc2cccc3cnccc23)c1	-36%	-1%[11.4 µM]	22µM*	-16%	-2%
Cc1ccc(NC(=O)c2sc(=S)n(-c3cc(C)ccc3F)c2N)cc1	?	/	8.9µM*	?	?
O=C(/C=C/Nc1ccc(Nc2ccccc2)cc1)c1cccs1	13µM*	?	4µM*	?	?
O=C1/C(=C/c2cccc([N+](=O)[O-])c2)CCc2ccccc21	?	-13%	?	?	-30%
O=C1CCCC2=C1Sc1ccccc1N2	45µM*	-19%	/	-36%	-21%
CC(C(N)=O)N1C(=O)NC2(CCCc3ccccc32)C1=O (centres undefined)	-1%	/	-8%	-7%	19%
Cc1cccc(OCc2nc(-c3ccccn3)n[nH]2)c1	8.9µM*	/	23%[59 µM]	13µM*	46%
Cc1ccc(CN(C)C(=O)c2cc(COc3cccc(C(F)(F)F)c3)on2)o1	-5%	/	32µM*	-22%	3%
CCOc1cc(/C=C(/C#N)c2nc3ccccc3[nH]2)ccc1OCc1ccc(C(=O)O)o1	?	-28%	71µM*	-23%	17%
Cc1cccnc1NC(=O)CCCc1c[nH]c2ccccc12	?	/	22%	-17%	40%
O=C(Nc1ccc(N2CCOCC2)c(Cl)c1)c1cccc(-n2cnnc2)c1	-5%	/	21%	-11%	17%
CCCCCCCCCCCCCCCC(=O)OCC(COP(=O)(O)OCC[N+](C)(C)C)OC(=O)CCCCCCCCCCCCCCC (centres undefined)	/	/	-6%[12.7 µM]	/	/
CN(C(=O)N1CCN(S(=O)(=O)c2ccccc2)CC1)c1ccccc1	-21%	0%[11.4 µM]	-24%	-10%	39%
COC(=O)CCN(C)CCC(=O)OC	13%	15%	-3%[2.33 µM]	50µM*	55%
COc1ccc(CCNCC(O)Cn2c3ccccc3c3ccccc32)cc1OC (centres undefined)	?	-4%	?	-35%	-6%
Clc1cccc(-c2ccc(-c3nc4ccccn4c3NCc3ccccc3)cc2)c1	/	?	/	?	-7%
Oc1cccc(-c2nc(-c3cccs3)c(-c3cccs3)[nH]2)c1	40µM*	/	?	?	-2%
SMILES	BAZ2B inh	L3MBTL1 inh	G9a inh	JMJD2A Tudor inh	HP1b binding inh
COc1cccc2sc(NN)nc12	/	/	32µM*	?	?
N#Cc1ccc(CN2CCC3(CC2)CCN(C(=O)c2ccncc2)CC3)cc1	/	/	-3%[12.7 µM]	/	/
CCS(=O)(=O)N1CCc2cc(C(=O)N3CCN(c4ccc(OC)cc4)CC3)ccc21	?	/	?	?	-3%
O=S(=O)(Nc1ccc2nc(N3CCOCC3)sc2c1)c1ccc(Cl)cc1	-1%	3%	10µM*	-21%	33%
Cc1nc(CC(=O)c2ccc(O)cc2O)cs1	-2%	/	?	4%	28%
Cc1nn(Cc2ccc(C(=O)N3c4ccc(F)cc4CCC3C)o2)c(C)c1Br (centres undefined)	-26%	/	50µM*	-26%	25%
CCOC(=O)C1=C(Cn2cnc3ccccc32)NC(=O)NC1c1ccc(Cl)cc1 (centres undefined)	-23%	/	-27%[59 µM]	-3%	23%
CCOc1ccc(S(=O)(=O)/N=C(\N)c2ccccc2)cc1	-14%	7%	35µM*	-10%	0%
O=[N+]([O-])c1ncccc1OCc1ccc(Br)cc1F	12%	/	-5%	0%	19%
CCc1ccc(Cc2cnc(NC(=O)C3=NCCN3)s2)cc1	-3%	/	3%	-25%	16%
NNC(=O)c1ccc(CSc2n[nH]c(=O)[nH]c2=O)cc1	-15%	-12%	4µM*	-12%	11%
CN(Cc1ccco1)C(=O)c1ccc2c(c1)N(Cc1ccccc1F)C(=O)c1ccccc1S2	-19%	/	-31%[59 µM]	?	11%
CN1CCCCc2c1nc1c(c2N)CCCC1	?	0%	?	1.8µM*	?
CCSc1nc2sc3c(c2c(=O)[nH]1)CCc1ccccc1-3	11%	-6%	50µM*	-6%	34%
CC(NCC(=O)NC(=O)NCCC1=CCCCC1)c1ccc(S(N)(=O)=O)cc1 (centres undefined)	/	/	/	22µM*	?
CC(Sc1nnc(NCc2ccccc2)s1)C(=O)Nc1ccc2c(c1)C(=O)c1ccccc1C2=O (centres undefined)	?	-9%	3.2µM*	?	-16%
OCCn1nc2c3ccccc3nc-2n(-c2ccccc2)c1=S	-11%	3%	25µM*	-16%	-24%
COC(=O)c1ccc(NC(=O)C2CCN(C(=O)c3cc(OC)c(OC)c(OC)c3)CC2)cc1	-31%	/	10µM*	45µM*	12%
CC(=O)C1=C(c2ccc(Br)cc2)C(=O)c2ccccc2C1=O	25µM*	-11%	35µM*	22µM*	25µM*
CC(Oc1ccccc1)C(=O)Nc1nc(-c2ccccn2)cs1 (centres undefined)	40µM*	?	50µM*	20µM*	16%
O=C(NC(=S)NCCC1=CCCCC1)c1ccccc1Br	50µM*	2%	/	-6%	20%
Cc1cccc(Nc2nnc(SC/C(O)=C(\C#N)c3nc4ccccc4[nH]3)s2)c1	-33%	-18%	16µM*	-17%	1%
O=C(/C(=C/O)N=Nc1ccc(Cl)cc1)c1ccncc1	32µM*	-12%	17%[0.501 µM]	?	-50%
S=c1nc(-c2ccccc2)n(Cc2ccco2)c2c1CCCC2	-4%	-1%	?	/	/
Cc1nc2cc(NC(=O)N3CCCC3)ccc2n1C	-2%	8%	4%	2%	38%
NNc1nc2c(Cl)c(Cl)ccc2s1	50µM*	-3%	?	10µM*	-34%
Cc1cc(C)c2sc(N3CCN(C(=O)C4CC4)CC3)nc2c1	-3%	/	8%[59 µM]	-4%	26%
COc1ccc(NC(=S)Nc2cccc(C(C)=O)c2)cc1OC	?	-8%[11.4 µM]	?	-16%	-5%
Clc1ccccc1CN1CCSCC1	?	-5%[2.29 µM]	-3%[0.501 µM]	25µM*	?

High-throughput results deposited in PubChem BioAssay by National Center for Advancing Translational Sciences (NCATS).
